# Tested on: Plasmodium falciparum NF54-HGL (transmission to Anopheles stephensi)
# Experiment: percentage of barcode signal found in uninfected mosquitoes (transmission-blocking activity); higher = stronger blocking of transmission to mosquito, active = 80 or more
# Conditions: 10 µM; gametocyte preincubation time 24 h; readout time post-feed 8 days
# Procedure: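 The mixture was fed to Anopheles stephensi in 96-well plates as blood meals tagged with DNA-barcoded Asaia bacteria. Eight days later, mosquitoes were classed infected or uninfected by luminescence (mean + 5 SD of unfed controls). Barcodes were quantified by Luminex MagPlex-TAG in the pooled uninfected and infected Asaia cultures, background-corrected, and the score is % of barcode signal in uninfected mosquitoes = 100*Iu/(Iu+Ii).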
row,SMILES,percentage of barcode signal found in uninfected mosquitoes
1,Cc1nc(-c2ccccn2)nc(N2CCC(Cc3ccccc3)C2)c1Cl (stereo not given),78% (inactive)
2,CCCn1c(CNc2ccccc2O)nc2ccccc21,34.7% (inactive)
3,N#Cc1nc(-c2ccccc2F)oc1NCCc1ccccc1,1.26% (inactive)
4,Nc1nccc2ccc(-c3ccc4nccn4c3)cc12,92.9% (active)
5,CNC(=O)C1Cc2ccccc2N1C(=O)Cc1ccc(F)cc1 (stereo not given),27.5% (inactive)
6,Oc1c(I)cc(I)c2cccnc12,-1.81% (inactive)
7,COc1nc2ccc(Br)cc2cc1[C@@H](c1ccccc1)[C@@](O)(CCN(C)C)c1cccc2ccccc12,-3.2% (inactive)
8,COc1ccc(-c2onc(C(F)(F)F)c2-c2ccc(Cl)cc2)c(O)c1,25.2% (inactive)
9,Clc1ccc(CCNc2cc(-c3ccccc3)nc3ncnn23)cc1,-1.04% (inactive)
10,O=C1COCc2ccc(Br)cc2N1Cc1ccc(C(F)(F)F)cc1,22.4% (inactive)
11,COC(=O)Nc1nc2cc(C(=O)c3ccccc3)ccc2[nH]1,42.3% (inactive)
12,CCn1cnc2c(Nc3cc(F)cc(F)c3)nc(C#N)nc21,33.6% (inactive)
13,CC(=O)NC[C@H]1CN(c2ccc(N3CCSCC3)c(F)c2)C(=O)O1,24.7% (inactive)
14,CC(Oc1ccccc1)C(=O)Nc1nc(-c2ccccn2)cs1 (stereo not given),84.2% (active)
15,Cc1ccc2nc(Cl)c(CNCc3cccs3)cc2c1,7.16% (inactive)
16,c1ccc(-c2[nH]c3ccccc3c2C(c2ccccn2)N2CCCC2)cc1 (stereo not given),82.6% (active)
17,COC(=O)c1cccc2oc(-c3cccc(OC)c3NC(=O)c3cc(-c4ccccc4)on3)nc12,31% (inactive)
18,O=C(C1CCN(c2nnnn2-c2ccccc2)CC1)N1CCc2ccccc2C1,46.7% (inactive)
19,COc1cccc(-n2nnnc2S(=O)(=O)Cc2ccccc2)c1,90.4% (active)
20,O=C(Nc1ccc(F)c(-c2nc3cc(-c4ccccc4)cnc3[nH]2)c1)N1CCCC1,35.5% (inactive)
21,Cc1cc(C(=O)Nc2cnn(Cc3ccc(Cl)cc3Cl)c2)no1,42.7% (inactive)
22,Cc1nc2ccccn2c1C(=O)NCc1ccc(Cl)cc1,48.8% (inactive)
23,O=C(C1CCCCC1)N1CC(=O)N2CCc3ccccc3C2C1 (stereo not given),51.6% (inactive)

# Same assay, conditions: 20 µM; gametocyte preincubation time 24 h; readout time post-feed 8 days
row,SMILES,percentage of barcode signal found in uninfected mosquitoes
1,c1ccc(Oc2ccc(-c3cc(CN4CCOCC4)[nH]n3)cc2)cc1,3.15% (inactive)
2,CC(C)(C)C(=O)N(CCCCCCN1C[C@H](O)[C@@H](O)[C@H](O)[C@H]1CO)C1CCCCCC1,17% (inactive)
3,Clc1cccc(CO[C@H]2CCc3ccccc3[C@@H]2n2ccnn2)c1,-1.12% (inactive)
4,COc1ccc(-c2nn(C(C)C)c3ncnc(N)c23)cc1OC,95.5% (active)
5,Clc1ccc(CN2CCN(C3=NCCN3)CC2)cc1Cl,4.45% (inactive)
6,CN1CCC(NCc2cccc(-c3ccc(S(=O)(=O)NCc4ccccc4)cc3)c2)CC1,98.6% (active)
7,Cc1cc(C)c2cc(C(=O)NC3CCCCCCC3)[nH]c2c1,0.265% (inactive)
8,COc1ccc(-c2cncc3ccc(C(=O)NCCCn4ccnc4)nc23)cc1,62.9% (inactive)
9,COc1cc(CN2CCC3(C=Cc4ccccc43)CC2)cc2c1OCO2,0.609% (inactive)
10,Cc1ccc(S(=O)(=O)n2cc(-c3ccnc(N)c3)c3cc(Br)cnc32)cc1,1.79% (inactive)
11,COc1ccc(-c2cnc3cnc(-c4cccc(OC(C)C)c4)cn23)cc1,-0.618% (inactive)
12,O=C(c1ccc(F)cc1)N(CCNc1ccccc1)c1ccccc1,7.39% (inactive)
13,Cc1ccccc1C(=O)N1N=C(Nc2ccccc2)SC1(C)C,-0.332% (inactive)
14,CC(C)C(Oc1cccc2ccccc12)C(=O)O (stereo not given),20% (inactive)
15,C[C@H](C(N)=O)N1CCCC[C@@H]1c1ccc(OCc2cccc(F)c2)cc1,17.3% (inactive)
16,CCOC(=O)c1noc(N)c1-c1ccccc1,25.4% (inactive)
17,COc1ccc(CCN2CCC(NCc3cccc(N(C)C)c3)CC2)cc1,94.9% (active)

# — the supplement of paper PMC8726507
